# Yeast superoxide: reduction of superoxide in aged yeast, primary screen, HTS. S. cerevisiae aged cells, superoxide DHE fluorescence; stronger effect = lower value. superoxide response (% of plate mean), % at 10 µM. 0.18% of 330,000 active. AID 2690, 2010;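 active = superoxide response under a set limit, about three screen SD below normal, cut at about 65% in these data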;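 also: yeast aged for seven days with compound at 30 °C before DHE staining; 100% = average MFI of all compound-treated wells on the plate with controls excluded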
# PLC-beta3 inh: human PLC-beta3 inhibitors, primary screen, biochemical, fluorescence. Purified PLC-beta3, fluorogenic substrate. inhibition, % at 12.2 µM. 0.18% of 370,000 active;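 also: 0% = median of compound wells on plate and 100% = full blocker control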
# sPLA2-III inh: human group III sPLA2 inhibitors, primary screen, biochemical, QFRET, BODIPY PC-A2 liposome substrate | QFRET BODIPY PC-A2 liposome hydrolysis, fluorescence | 0.56% of 370,000 active | AID 743126, 2013 | inhibition, % at 12.2 µM;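 active = inhibition above mean plus 3 SD of compounds lying within the high and low control bounds, cut at about 19% in these data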;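 also: 0% = median of test compound wells and 100% = no enzyme DMSO wells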
# AHR act: AHR activators, primary screen, cell-based, luminescence, luciferase reporter, human; Aryl hydrocarbon receptor (Homo sapiens), P35869; AHR-responsive luciferase reporter cells; activation, % at 5 µM; 2.5% of 320,000 active; AID 2796, 2010; in the data active = activation above about 47%;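 also: 0% = vehicle wells and 100% = reference agonist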
# HIF act: HIF pathway transcriptional activators, primary screen, cell-based, U2OS HRE-luciferase, luminescence. U2OS HRE-luciferase reporter; normalized: DMSO 0%, desferrioxamine 100%. activation, % at 7.5 µM (by protocol). 0.32% of 300,000 active. AID 1910, 2009;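 active = mean activation of at least 10% of the iron chelator positive control signal, with at least half of replicates also reaching 10%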
# PLC-gamma1 inh: PLC-gamma1 enzyme inhibitors, primary screen, biochemical, fluorescence, purified enzyme | 1-phosphatidylinositol 4,5-bisphosphate phosphodiesterase gamma-1 (Homo sapiens), P19174 | inhibition, % at 12.2 µM | fluorogenic substrate | 0.84% of 370,000 active; in the data active = inhibition above about 9.5%
# AHR act cf: AHR activators, confirmation, cell-based, luminescence, luciferase reporter, human; activation, % at 9 µM; AID 2845, 2010; human cells, AHR-responsive luciferase reporter; 87% of 2,300 active; shares compounds with AHR act; in the data active = activation above about 49%;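 also: HepG2 hepatoma cells carrying a DRE-driven firefly luciferase reporter; 0% = vehicle wells and 100% = reference agonist wells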
# PXR counter: human PXR activators, counter-screen for AHR activator project, cell-based, luciferase luminescence. activation, % at 11.6 µM. cell-based PXR reporter. 88% of 2,300 active. shares compounds with AHR act; in the data active = activation above about 11%;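 also: human hepatoma DPX-2 cells expressing full-length human PXR; 0% = DMSO and 100% = reference agonist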
# PLCg1 ctr: PLC-gamma1 enzyme inhibitors, counter-screen for PLC-beta3 inhibitor project, biochemical, fluorescence | shares compounds with PLC-gamma1 inh | purified PLC-gamma1, fluorogenic substrate | inhibition, % at 12.3 µM | 3.1% of 3,300 active | AID 743258, 2014; in the data active = inhibition above about 9.5%
# PLCbeta3 conf: PLC-beta3 inhibitor confirmation, biochemical, fluorescence, purified enzyme. shares compounds with PLC-gamma1 inh. fluorogenic substrate fluorescence. inhibition, % at 12.3 µM. 1% of 3,300 active
# hGIII sPLA2 conf: human group III sPLA2 inhibitors, confirmation, biochemical, QFRET, triplicate; shares compounds with sPLA2-III inh; recombinant hGIII-sPLA2, BODIPY PC-A2 QFRET fluorescence; inhibition, % at 12.2 µM; 34% of 2,000 active;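 active = mean inhibition across triplicates above the hit cutoff set in the earlier primary screen, cut at about 19% in these data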;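 also: 0% = enzyme with DMSO and 100% = DMSO wells lacking enzyme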
# BODIPY interf: 535nm fluorescence optical interference, confirmation, artefact control for HGIII-sPLA2 inhibitor project, biochemical, QFRET. shares compounds with sPLA2-III inh. 8.5% of 2,000 active. inhibition, % at 12.2 µM. AID 743282, 2014. BODIPY FL product fluorescence interference;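 active = average inhibition above the solvent-only control mean plus 3 SD, cut at about 6% in these data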;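 also: 0% = DMSO with substrate plus product and 100% = DMSO with substrate alone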
# BODIPY interf DR: 535nm fluorescence optical interference, dose response, artefact control for HGIII-sPLA2 inhibitor project, biochemical, QFRET; BODIPY FL product fluorescence interference, cell-free; 240 tested, under 10 active; IC50, µM; shares compounds with sPLA2-III inh;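 active = IC50 at or below 10 µM; inactive = IC50 above 10 µM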
# * = called active by the depositor; . = no result shown. A selection: hits, their analogues and other compounds. The true share with any hit is near 3.9%. Rule as the data show it, unless noted: active = inhibition above about 11%; inactive = the rest.
SMILES,Yeast superoxide,PLC-beta3 inh,sPLA2-III inh,AHR act,HIF act,PLC-gamma1 inh,PLCg1 ctr,PLCbeta3 conf,others
Cc1ccc(NC(=O)CSc2nnc(-c3ccccc3F)n2-c2ccccc2)c(C)c1,.,-1.1,-1.0,.,.,2.5,.,.,
CC1(C(=O)Nc2cccc(NS(C)(=O)=O)c2)Cc2c(-c3ccc(C(N)=O)cc3)ccnc2O1 (stereo not given),.,6.3,1.1,.,.,10.5*,7.2,1.8,
CCCNC(=O)C1(C)CCCN(C(=O)Cc2ccc3ccccc3c2)C1 (stereo not given),.,0.6,1.1,.,.,-0.4,.,.,
Cc1cc(C)c2sc(NNC(=O)C3COc4ccccc4O3)nc2c1 (stereo not given),99.4,-5.0,28.2*,103.0*,.,-1.3,.,.,AHR act cf=69.4*;PXR counter=24.8*;hGIII sPLA2 conf=31.2*;BODIPY interf=1.0;BODIPY interf DR=>122
COCCCNC(=O)C[C@H]1C[C@@]2(C(=O)OC)C(=C[C@H](C(C)C)O[C@@H]2C2CC2)N(Cc2cccc3ccccc23)C1=O,.,-0.9,-6.1,.,.,0.8,.,.,
Cc1cc(C)cc(N(CC(=O)NCc2ccco2)C(=O)CCC(=O)Nc2ccccn2)c1,.,5.1,-4.0,.,-0.6,10.9*,-2.9,-5.3,
Fc1ccc2nc(Nc3nc4cc5c(cc4s3)OCCO5)sc2c1,114.2,-299.4,23.9*,103.0*,3.0,-272.2,.,.,AHR act cf=51.7*;PXR counter=-6.3;hGIII sPLA2 conf=15.2;BODIPY interf=6.5*
O=C(NC1CCC1)c1ccc(C#CC2CC2)c[n+]1[O-],.,-5.0,13.8,.,.,-3.4,.,.,
O=C(NNC(=S)Nc1ccccc1)c1cc(Br)ccc1Cl,97.3,-15.9,33.1*,102.7*,0.1,-5.0,.,.,AHR act cf=91.1*;PXR counter=83.3*;hGIII sPLA2 conf=27.6*;BODIPY interf=6.1*
COc1ccc(CNC(=O)CCn2c(C)csc2=O)cc1,89.5,-0.8,-6.4,0.6,.,11.5*,0.8,-4.0,
Cc1ccc(S(=O)(=O)N2CCN(C(=O)COC(=O)c3ccc(Cl)c(S(N)(=O)=O)c3)CC2)c(C)c1,.,0.9,-6.9,.,.,1.2,.,.,
COCC(C)n1c(SCC(=O)Nc2cc(C)on2)nc2ccccc2c1=O (stereo not given),.,-18.6,8.8,.,.,1.1,.,.,
CN(Cc1ccccc1)S(=O)(=O)c1ccc(Cl)c(C(=O)N2CCOCC2)c1,.,4.2,7.5,.,.,0.2,.,.,
O=S(=O)(NNc1ncc(C(F)(F)F)cc1Cl)c1ccc(F)cc1F,143.7,0.8,27.2*,113.8*,.,4.5,.,.,AHR act cf=103.2*;hGIII sPLA2 conf=29.8*;BODIPY interf=29.1*
O=C(CCCCCNC(=O)N1CCn2c1nc1ccccc12)NCc1ccc(F)cc1,90.7,-0.1,8.9,1.6,0.2,11.2*,-5.1,-3.8,
COc1ccc(-c2coc3c(C(=O)NCc4ccc(C(F)(F)F)cc4)cccc23)c(C)c1,.,-0.4,-9.8,.,.,-3.4,.,.,
COc1cccc(N=Nc2c(=O)[nH]n3c(=O)c4c([nH]c23)CCC4)c1,93.6,1.7,-4.6,2.1,0.8,1.0,.,.,
O=C(N/N=C/c1ccc(Br)o1)c1cccnc1,86.2,1.1,4.9,15.3,-0.4,3.3,.,.,
CC(C)(C)C(=O)OC12CCCN(C1)/C(=C/c1ccccc1)C2 (stereo not given),.,2.5,6.5,.,.,2.9,.,.,
Cn1cc(S(=O)(=O)CC(=O)N2CCc3ccccc32)c2ccccc21,96.0,15.6*,-27.8,6.5,-0.3,17.8*,13.1*,14.7*,
COc1ccc(/C=N/c2c(-c3ccc(OC)cc3)nc3n2CCS3)cc1,90.5,-35.7,-16.2,-1.1,-0.2,-22.5,.,.,
CC(C)=CCC/C(C)=C/CN(CC(C)O)CC(C)O (stereo not given),97.8,4.7,8.5,-0.3,-0.3,3.3,.,.,
C/C(O)=C(/C#N)c1nc2ccccc2[nH]1,90.9,2.6,-2.5,21.5,0.3,1.9,.,.,
NC(=O)c1ccsc1NC(=O)c1ccc([N+](=O)[O-])o1,129.9,-42.0,11.9,6.4,.,-22.3,.,.,
O=[N+]([O-])c1cccc2ccc(/C=C/c3cccc(Br)c3)nc12,104.6,11.1*,2.2,175.1*,1.5,9.0,-0.4,1.1,AHR act cf=120.7*;PXR counter=25.3*
SMILES,Yeast superoxide,PLC-beta3 inh,sPLA2-III inh,AHR act,HIF act,PLC-gamma1 inh,PLCg1 ctr,PLCbeta3 conf,others
Cc1nn(CC(=O)O)c(C)c1Cl,107.7,3.6,-0.2,-0.2,-0.2,10.9*,-6.9,-3.1,
O=C(COC(=O)c1cc(=O)[nH]c(=O)[nH]1)Nc1cccc(Cl)c1,119.7,-2.4,-3.5,-1.0,.,-2.7,.,.,
Cn1c(=NC(=O)C2CC2)sc2cccc(F)c21,83.5,0.3,3.8,99.6*,1.0,11.1*,-5.6,-5.1,AHR act cf=119.5*;PXR counter=23.3*
O=C(NNC(=S)Nc1cccc(Cl)c1)c1ccccc1OC(F)F,102.5,-7.3,24.7*,85.2*,0.0,-7.2,.,.,AHR act cf=126.3*;PXR counter=27.4*;hGIII sPLA2 conf=42.5*;BODIPY interf=2.4;BODIPY interf DR=>122
O=C1c2ccccc2C(=O)N1OCc1ccccc1[N+](=O)[O-],87.6,6.2,5.7,27.9,-0.3,13.0*,5.8,1.2,
CCCOc1ccccc1OCC(=O)Nc1cc(Cl)ccc1-n1cncn1,91.5,5.3,1.4,12.5,0.2,11.0*,-1.9,-334.0,
COc1cc(F)c(C2=CC(=O)C[C@H](c3ccc4c(c3)OCO4)C2)cc1F,97.2,1.6,6.2,2.5,.,0.5,.,.,

# Screening results from PubChem.
